In ChEMBL document CHEMBL3988442, “University of Dundee, Small-Polar-MMV Screening Library” (2021):
For some of these results: Measured potencies and affinities stand elsewhere.

Key:
Parameters in all cases: scale not given: direction of the effect not stated beside the values
[1] = target: Protein translocase subunit SecA (Escherichia coli (strain K12)) (UniProt P10408); assay: Assay to Identify E. coli SecA ATPase Inhibitors; assay type: functional; settings: 30 µM
[2] = target: T1, Ubiquitin-activating enzyme e1, putative (Leishmania donovani (strain BPK282A1)) (UniProt E9BSI1); assay: Leishmania donovani Ubiquitin Activating Enzyme (LdE1); assay type: functional; settings: 30 µM
T1 sequence (whole entry): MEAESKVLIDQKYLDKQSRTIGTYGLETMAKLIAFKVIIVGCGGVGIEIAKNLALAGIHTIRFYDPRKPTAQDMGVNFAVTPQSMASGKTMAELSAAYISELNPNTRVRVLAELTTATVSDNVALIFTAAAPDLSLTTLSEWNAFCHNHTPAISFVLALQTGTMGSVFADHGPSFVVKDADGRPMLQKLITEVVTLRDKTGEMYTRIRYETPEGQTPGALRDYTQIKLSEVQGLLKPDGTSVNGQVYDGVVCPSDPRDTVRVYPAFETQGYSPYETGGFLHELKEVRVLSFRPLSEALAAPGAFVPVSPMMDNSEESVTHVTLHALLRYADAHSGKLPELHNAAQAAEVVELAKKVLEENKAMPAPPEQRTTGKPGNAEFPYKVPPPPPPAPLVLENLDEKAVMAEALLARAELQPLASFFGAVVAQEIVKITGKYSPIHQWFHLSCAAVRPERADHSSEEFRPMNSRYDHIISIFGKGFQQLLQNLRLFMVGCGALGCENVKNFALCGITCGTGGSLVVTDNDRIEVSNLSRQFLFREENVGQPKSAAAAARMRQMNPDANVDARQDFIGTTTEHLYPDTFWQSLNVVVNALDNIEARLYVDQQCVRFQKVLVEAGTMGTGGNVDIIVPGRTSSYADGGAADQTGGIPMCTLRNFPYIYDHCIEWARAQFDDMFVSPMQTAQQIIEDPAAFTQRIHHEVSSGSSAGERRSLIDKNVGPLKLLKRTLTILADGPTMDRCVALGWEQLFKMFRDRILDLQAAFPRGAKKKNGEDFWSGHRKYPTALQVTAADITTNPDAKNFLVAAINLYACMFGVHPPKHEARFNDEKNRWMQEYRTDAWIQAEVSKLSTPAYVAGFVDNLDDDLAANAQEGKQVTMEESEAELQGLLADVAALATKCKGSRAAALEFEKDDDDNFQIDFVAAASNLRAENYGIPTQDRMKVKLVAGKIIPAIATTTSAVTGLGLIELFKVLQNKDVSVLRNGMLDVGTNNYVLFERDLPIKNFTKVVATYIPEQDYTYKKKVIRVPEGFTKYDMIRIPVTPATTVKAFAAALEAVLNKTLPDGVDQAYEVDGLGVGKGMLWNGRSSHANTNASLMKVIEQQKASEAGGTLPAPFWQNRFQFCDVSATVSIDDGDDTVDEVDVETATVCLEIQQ

[3] = target: AMP-activated protein kinase, AMPK (Homo sapiens) (UniProt P54646+O43741+P54619+Q9UGJ0+Q9Y478+Q13131+Q9UGI9); assay: AMP-dependent Kinase enzyme assay. An in vitro enzyme assay that detects ADP turnover that is directly proportional to AMPK activity. This uses naive AMPK that is activated during the assay with MK-8722; assay type: functional; settings: 30 µM
[4] = target: Sialic acid-binding Ig-like lectin 9 (Homo sapiens) (UniProt Q9Y336); assay: Hs-Siglec9 ALPHAscreen SOP 20170721; settings: 10 µM
Trypanosoma cruzi = assay: Trypanosoma cruzi phosphomannomutase and mannose-1-phosphate guanylyltransferase assay; assay type: functional; settings: 10 µM
[5] = target: T2, Arginase-2, mitochondrial (Homo sapiens) (UniProt P78540); assay: in vitro enzyme assay to detect the production of urea directly proportional to the activity of Arginase II; assay type: functional; settings: 33.3 µM; also: in the data most compounds retested in dose-response had high values
T2 sequence (whole entry): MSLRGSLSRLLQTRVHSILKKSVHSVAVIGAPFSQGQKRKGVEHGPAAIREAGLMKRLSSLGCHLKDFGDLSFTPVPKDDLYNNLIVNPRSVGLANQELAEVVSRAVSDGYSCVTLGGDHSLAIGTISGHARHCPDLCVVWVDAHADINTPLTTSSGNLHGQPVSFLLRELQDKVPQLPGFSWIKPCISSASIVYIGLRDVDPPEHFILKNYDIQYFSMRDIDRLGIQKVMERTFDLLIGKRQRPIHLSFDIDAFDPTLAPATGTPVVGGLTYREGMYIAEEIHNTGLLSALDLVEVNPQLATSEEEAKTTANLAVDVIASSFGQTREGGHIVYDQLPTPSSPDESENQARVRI

[6] = target: T3, Proteasome subunit beta (Trypanosoma cruzi) (UniProt O96673); assay: Trypanosoma cruzi proteasome chymotrypsin-like activity (TcProtChymo) assay.; also: in the data most compounds retested in dose-response had high values; assay type: functional; settings: 9.37 µM
T3 sequence (whole entry): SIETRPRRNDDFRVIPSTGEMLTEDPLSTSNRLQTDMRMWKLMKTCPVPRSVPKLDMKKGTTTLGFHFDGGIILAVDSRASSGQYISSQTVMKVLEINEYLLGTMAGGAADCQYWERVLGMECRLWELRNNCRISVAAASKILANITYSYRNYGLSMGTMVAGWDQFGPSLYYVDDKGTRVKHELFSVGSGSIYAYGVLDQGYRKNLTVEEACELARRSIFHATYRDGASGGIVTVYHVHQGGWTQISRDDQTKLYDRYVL

Homo sapiens = species: Homo sapiens; assay: To identify inhibition of the IFN signalling (Jak-Stat) pathway via expression of an eGFP reporter gene under the control of an IFN-stimulated response element (ISRE) containing MxA promoter.; assay type: functional; settings: 30 µM
[7] = target: T4, Tyrosyl-tRNA synthetase, putative (Trypanosoma cruzi (strain CL Brener)) (UniProt Q4DSP6); assay: Trypanosoma cruzi tyrosyl tRNA synthetase (TcYRS) _High Tyrosine SOP; assay type: functional; settings: 30 µM; also: in the data most compounds retested in dose-response had high values
T4 sequence (whole entry): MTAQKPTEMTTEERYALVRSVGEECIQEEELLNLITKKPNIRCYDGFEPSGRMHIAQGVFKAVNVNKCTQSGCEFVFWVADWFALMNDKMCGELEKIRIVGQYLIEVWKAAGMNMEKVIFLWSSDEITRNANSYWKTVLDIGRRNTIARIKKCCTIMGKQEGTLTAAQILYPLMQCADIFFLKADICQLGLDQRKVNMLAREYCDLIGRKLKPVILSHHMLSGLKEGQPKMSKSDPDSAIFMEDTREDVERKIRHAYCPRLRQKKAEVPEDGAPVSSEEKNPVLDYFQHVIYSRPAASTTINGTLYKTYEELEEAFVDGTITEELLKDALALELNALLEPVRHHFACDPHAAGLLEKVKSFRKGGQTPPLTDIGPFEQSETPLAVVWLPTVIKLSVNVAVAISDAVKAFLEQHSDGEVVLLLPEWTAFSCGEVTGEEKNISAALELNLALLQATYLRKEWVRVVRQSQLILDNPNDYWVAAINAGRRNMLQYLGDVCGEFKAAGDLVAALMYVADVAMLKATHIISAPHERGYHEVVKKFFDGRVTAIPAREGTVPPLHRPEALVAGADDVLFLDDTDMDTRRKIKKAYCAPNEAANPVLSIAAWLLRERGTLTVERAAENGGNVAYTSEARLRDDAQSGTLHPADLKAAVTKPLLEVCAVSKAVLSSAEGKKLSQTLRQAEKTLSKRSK

[8] = target: T4, Tyrosyl-tRNA synthetase, putative (Trypanosoma cruzi (strain CL Brener)); assay: Trypanosoma cruzi tyrosyl tRNA synthetase (TcYRS) SOP; assay type: functional; settings: 30 µM
[9] = target: Chromo domain-containing protein 1 (Saccharomyces cerevisiae (strain ATCC 204508 / S288c) (Baker's yeast)) (UniProt P32657); assay: ScCHD-1 Enzyme Inhibition Assay; assay type: functional; settings: 30 µM; also: in the data most compounds retested in dose-response had high values
Chromo domain-containing protein 1 (Saccharomyces cerevisiae (strain ATCC 204508 / S288c) (Baker's yeast)), sequence (P32657 whole entry, the tested form may be a part): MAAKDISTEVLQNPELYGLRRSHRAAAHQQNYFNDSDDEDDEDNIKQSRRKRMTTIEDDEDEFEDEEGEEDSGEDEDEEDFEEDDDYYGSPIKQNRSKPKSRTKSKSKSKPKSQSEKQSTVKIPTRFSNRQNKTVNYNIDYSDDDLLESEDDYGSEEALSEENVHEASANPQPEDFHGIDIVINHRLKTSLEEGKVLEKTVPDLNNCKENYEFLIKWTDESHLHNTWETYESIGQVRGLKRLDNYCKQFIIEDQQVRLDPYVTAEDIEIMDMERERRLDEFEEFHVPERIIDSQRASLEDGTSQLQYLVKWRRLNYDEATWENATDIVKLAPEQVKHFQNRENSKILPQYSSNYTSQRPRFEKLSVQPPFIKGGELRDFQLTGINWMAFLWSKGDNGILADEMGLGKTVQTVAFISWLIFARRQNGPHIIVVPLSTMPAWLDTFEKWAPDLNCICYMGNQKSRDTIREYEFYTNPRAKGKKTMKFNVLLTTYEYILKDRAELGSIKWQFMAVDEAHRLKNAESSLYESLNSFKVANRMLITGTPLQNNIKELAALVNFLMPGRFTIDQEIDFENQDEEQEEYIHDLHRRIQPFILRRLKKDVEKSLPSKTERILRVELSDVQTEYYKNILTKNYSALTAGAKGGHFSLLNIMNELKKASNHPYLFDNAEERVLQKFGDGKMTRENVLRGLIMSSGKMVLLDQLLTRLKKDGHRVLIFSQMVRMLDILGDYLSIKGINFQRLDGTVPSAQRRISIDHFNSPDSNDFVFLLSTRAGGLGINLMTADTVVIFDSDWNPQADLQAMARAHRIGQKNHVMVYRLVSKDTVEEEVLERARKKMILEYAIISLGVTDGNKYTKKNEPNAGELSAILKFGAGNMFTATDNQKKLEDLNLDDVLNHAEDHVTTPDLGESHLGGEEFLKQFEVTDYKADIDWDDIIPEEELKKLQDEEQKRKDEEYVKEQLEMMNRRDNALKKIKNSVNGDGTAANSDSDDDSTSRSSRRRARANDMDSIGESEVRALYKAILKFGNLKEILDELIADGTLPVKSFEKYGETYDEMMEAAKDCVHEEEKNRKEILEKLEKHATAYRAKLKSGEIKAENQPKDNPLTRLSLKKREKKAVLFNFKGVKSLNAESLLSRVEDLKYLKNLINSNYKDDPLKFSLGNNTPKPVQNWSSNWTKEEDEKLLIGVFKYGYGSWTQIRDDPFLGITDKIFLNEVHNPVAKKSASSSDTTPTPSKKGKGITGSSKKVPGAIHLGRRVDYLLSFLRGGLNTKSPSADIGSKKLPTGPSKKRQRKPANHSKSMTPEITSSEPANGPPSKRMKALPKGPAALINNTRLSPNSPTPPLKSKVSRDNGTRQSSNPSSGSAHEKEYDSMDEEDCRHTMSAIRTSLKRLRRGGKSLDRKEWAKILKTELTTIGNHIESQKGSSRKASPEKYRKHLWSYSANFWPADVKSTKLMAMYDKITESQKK

Sialic acid-binding Ig-like lectin 9 (Homo sapiens), sequence (Q9Y336 whole entry): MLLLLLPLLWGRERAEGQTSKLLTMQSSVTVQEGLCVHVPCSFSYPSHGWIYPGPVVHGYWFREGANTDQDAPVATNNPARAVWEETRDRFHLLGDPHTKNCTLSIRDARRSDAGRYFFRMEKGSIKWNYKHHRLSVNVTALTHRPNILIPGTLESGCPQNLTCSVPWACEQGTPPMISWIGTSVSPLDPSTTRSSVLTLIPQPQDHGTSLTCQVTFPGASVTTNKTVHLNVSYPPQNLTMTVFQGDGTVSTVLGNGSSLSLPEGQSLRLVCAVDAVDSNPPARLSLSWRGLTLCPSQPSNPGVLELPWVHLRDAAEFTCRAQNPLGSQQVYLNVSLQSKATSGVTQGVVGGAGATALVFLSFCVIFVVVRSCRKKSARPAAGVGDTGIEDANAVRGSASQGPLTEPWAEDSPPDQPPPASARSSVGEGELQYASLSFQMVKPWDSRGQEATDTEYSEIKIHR
Protein translocase subunit SecA (Escherichia coli (strain K12)), sequence (P10408 whole entry): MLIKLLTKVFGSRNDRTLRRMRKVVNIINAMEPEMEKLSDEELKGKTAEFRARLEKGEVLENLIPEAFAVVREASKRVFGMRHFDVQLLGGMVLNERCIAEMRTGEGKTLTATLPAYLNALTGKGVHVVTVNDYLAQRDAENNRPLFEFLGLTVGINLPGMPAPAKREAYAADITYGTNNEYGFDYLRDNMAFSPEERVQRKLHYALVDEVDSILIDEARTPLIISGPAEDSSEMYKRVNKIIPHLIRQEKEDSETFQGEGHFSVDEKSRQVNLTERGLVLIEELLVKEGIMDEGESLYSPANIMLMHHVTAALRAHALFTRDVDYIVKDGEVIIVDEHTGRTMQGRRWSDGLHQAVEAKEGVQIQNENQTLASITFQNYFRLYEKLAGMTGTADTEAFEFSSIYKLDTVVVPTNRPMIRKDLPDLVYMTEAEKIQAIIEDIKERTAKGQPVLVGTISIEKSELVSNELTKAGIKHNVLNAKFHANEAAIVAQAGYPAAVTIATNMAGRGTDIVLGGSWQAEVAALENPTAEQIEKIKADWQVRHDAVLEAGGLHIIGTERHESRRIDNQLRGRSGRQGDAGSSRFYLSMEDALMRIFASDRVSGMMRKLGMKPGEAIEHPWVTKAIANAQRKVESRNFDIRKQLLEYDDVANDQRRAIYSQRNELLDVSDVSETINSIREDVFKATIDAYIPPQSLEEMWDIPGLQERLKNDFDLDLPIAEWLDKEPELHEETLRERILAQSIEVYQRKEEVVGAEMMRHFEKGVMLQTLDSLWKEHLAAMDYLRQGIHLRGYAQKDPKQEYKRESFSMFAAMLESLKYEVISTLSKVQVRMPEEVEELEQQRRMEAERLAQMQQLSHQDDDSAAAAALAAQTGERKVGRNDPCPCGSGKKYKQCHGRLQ

Structure (SMILES)	Percent Effect [1] [%]	Percent Effect [2] [%]	Percent Effect [3] [%]	Percent Effect [4] [%]	Percent Effect (Trypanosoma cruzi) [%]	Percent Effect [5] [%]	Percent Effect [6] [%]	Percent Effect (Homo sapiens) [%]	Percent Effect [7] [%]	Percent Effect [8] [%]	Percent Effect [9] [%]
CCc1nc(C2CCCN2CC(=O)Nc2sc(C)c(C)c2C)no1 (stereo unspecified)	-2.85	-5.2	3.9	11.2	1.69	-1.42	-8.11	11.2	13.6	14.6	-1.21
CN(C)CCNC(=O)c1cnc2c(c1)nc(-c1ccccc1Cl)n2C	-0.258	8.11	-1.84	30.9	3.81	1.74	9.36	17.4	7.53	16.1	-5.45
CC(O)CC(C)(C)CNC(=O)NCc1cccc(-n2cncn2)c1 (stereo unspecified)	-3.57	-2.7	-0.791	7.51	2.64	4.22	9.53	-9.29	0	1.24	-0.141
COc1ccccc1N1CCC(CNCc2cccc(C#N)c2)C1 (stereo unspecified)	-2.81	8.11	9.38	-7.09	3.11	-8.82	17.3	-10.4	13.3	18.5	10.3
O=C(CCc1ccc(O)cc1)N1CCC(Cc2ccc(CO)cc2)C1 (stereo unspecified)	-2.29	6.94	21.8	-5.94	-2.82	1.32	8.6	-10.8	5.26	12.8	-1.12
Cc1ccc(C2COCCN2C(=O)c2ccc(CN(C)C)cc2)o1 (stereo unspecified)	-0.657	-5.33	-1.26	2.6	-1.85	2.08	4.01	0.868	1.64	1.24	-0.0158
O=C(CSc1nc2c(cnn2CCO)c(=O)[nH]1)N1CCCCCC1	1.99	8.22	-8.26	4.22	-3.33	3.18	11.4	14.3	4.3	10	-2.48
CN(Cc1nnc2n1CCC2)C(=O)Cc1ccc2c(c1)OCCO2	-1.44	13.5	-8.06	-5.38	4.25	-5.21	13.7	10.6	4.43	18.5	-8.36
Cc1cnn(CCCNC(=O)N2CCCCC(N3CCCC3)C2)c1 (stereo unspecified)	-2.45	15.8	0.679	7.49	3.19	4.21	15.5	8.88	8.33	19.5	-2.25
CCOCC(=O)N1CCC(Oc2ccc(C(F)(F)F)cn2)CC1	0.852	5.2	2.97	4.76	-5.42	13.6	15.1	12.1	0	3.85	-4.83
COc1c(CNCC(c2cccc(F)c2)N(C)C)c(C(C)C)nn1C (stereo unspecified)	-2.21	5.2	-2.29	-6.06	4.6	-3.16	4.61	5.62	0	9.41	-5.27
